According to PubChem BioAssay AID1852 (Sanford-Burnham Center for Chemical Genomics, 2009):
Screen size: about 2,500 compounds; about 1,100 (44%) were called active.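 Rule for the calls: active = inhibition above 50% at 4 µM in the single-point screen; inactive = inhibition of 50% or less.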 So high a share suggests a set chosen from earlier hits. This is one part of the list.

Experiment: TNF-a-driven NF-kB reporter inhibitors, primary screen, selectivity assay for NOD1/NOD2 signaling inhibitor project, cell-based, HEK293T NF-kB-Luc, luminescence (AID 1852)
Conditions: TNF-a induced, 14 h, at 4 µM, active compounds read high

Structure (SMILES) | inhibition
COc1ccc(C(=O)NC2CCCc3c2cnn3-c2ccccc2F)o1 (stereo not given) | -21.5% (inactive)
Cc1cc(C)nc(OC(C(=O)O)C(OCCc2ccccc2)(c2ccc(F)cc2)c2ccc(F)cc2)n1 (stereo not given) | -13.2% (inactive)
O=C(N/N=C/c1ccccn1)c1cc(-c2ccc(Cl)cc2)nc2ccccc12 | 104% (active)
COc1ccc(-n2c(Cc3cccn3C)nnc2SCC(=O)Nc2cccc(F)c2)cc1 | 59.1% (active)
O=C(N/N=C/c1cccc2cccnc12)c1ccccc1O | 53.1% (active)
Cc1ccc(NC2=C/C(=N\S(=O)(=O)c3cccs3)c3ccccc3C2=O)c(C)c1 | 102% (active)
COc1cccc(Nc2nc3ccccc3nc2NS(=O)(=O)c2cccs2)c1 | 7.5% (inactive)
C[C@@H](C(=O)NCc1ccccn1)[C@H]1C[C@]1(C)[C@H](NC(=O)OCc1ccccc1)c1ccccc1 | -9% (inactive)
CCOc1ccc(C(=O)/C=C/c2cc(OC)c(OC)c(OC)c2)cc1 | 9.7% (inactive)
COc1ccc(-c2n(CC(=O)OC3CC(C)CCC3C(C)C)c3ccccc3[n+]2C)cc1 (stereo not given) | 74.8% (active)
S=c1[nH]nc(-c2cc(-c3ccccc3)n[nH]2)n1/N=C/C(Br)=C/c1ccccc1 | 105% (active)
Cc1csc2c(N3CCN(C(=S)Nc4ccc(C(F)(F)F)cc4)CC3)ncnc12 | 78.5% (active)
O=C(COc1nsnc1N1CCOCC1)Nc1ccc(Br)cc1 | 4.1% (inactive)
O=[N+]([O-])c1ccc(O)c(/C=N/NC(=S)Nc2ccc(Cl)cc2Cl)c1 | 105% (active)
Cc1ccc(NC(=O)Cc2ncc(C(F)(F)F)cc2Cl)cc1Cl | -15.6% (inactive)
COc1ccc2c(C)nc(Nc3nc(-c4ccccc4)cc(=O)[nH]3)nc2c1 | 42.1% (inactive)
C[C@@H](C(=O)Nc1ccc2ccccc2c1)[C@@H]1C[C@@]1(C)[C@@H](NC(=O)c1cnccn1)c1ccccc1 | -2.6% (inactive)
CCOC(=O)N1CCN(C(=O)C2CCCN(Cc3nc(-c4ccc(Cl)cc4)oc3C)C2)CC1 (stereo not given) | 56.2% (active)
O=C1/C(=C\c2cc(Cl)c(O)c(Cl)c2)SC(=S)N1Cc1ccccc1 | 82.7% (active)
COc1cccc(C(=O)/C=C/Nc2ccc(S(=O)(=O)Nc3cccc(C(C)=O)c3)cc2)c1 | 46.2% (inactive)
CC(C)C[C@H](NC(=O)c1nc[nH]c1C(=O)N1CCN(C(=O)OC(C)(C)C)CC1)C(=O)OC(C)(C)C | 2.4% (inactive)
CC(=O)c1ccc(N2CCN(S(=O)(=O)c3ccc4c(c3)CC(C)N4C(C)=O)CC2)cc1 (stereo not given) | 47.2% (inactive)
O=c1c2cc([N+](=O)[O-])ccc2nc(CN2CCN(c3ccccn3)CC2)n1-c1ccccc1F | 2.4% (inactive)
COc1ccc2[nH]c(C(=O)N/N=C/c3ccc(O)cc3O)cc2c1 | 48.1% (inactive)
COc1cccc(N=Nc2ccc3cccnc3c2O)c1 | 54.2% (active)
CC(C)N1C(=O)/C(=C/c2nc3ccccc3c(=O)n2-c2ccccc2)c2ccccc21 | 43.6% (inactive)
CC(=O)Nc1nnc(S(=O)(=O)N2CCN(c3ccc(Cl)cc3[N+](=O)[O-])CC2)s1 | -2.9% (inactive)
